Source: PubChem (several laboratories)
Cardio protect = modulators protecting cardiomyocytes from myocardial damage. H9c2 cardiomyocytes, H2O2 injury protection, ATPLite, 2 h. protection from H2O2 cell death, % at 20 µM. hit rate 0.63% among 360,000. AID 588492;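 active means compounds giving at least 50% protection of heart cells from peroxide-induced death in the single-dose screen, raw or plate-pattern-corrected value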
GRIN3A LBD mod = NR3A (human) ligand-binding domain modulation. AID 1259313. NR3A LBD differential scanning fluorimetry, Tm shift; 0% = protein alone, 100% = glycine-bound protein. Tm shift relative to glycine control, % at 25 µM. hit rate 2.5% among 340,000;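 active means melting temperature shift of at least 10% of the positive control shift, at one fixed dose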
AI-2 QS modul = modulates the Vibrio harveyi AI-2 quorum sensing system; Vibrio harveyi JMH597 AI-2 luminescence/OD600 ratio, 9 h; stronger effect = lower value; strain lacks LuxN and CqsS sensors; 0 = neutral-control median; activity change, % at 7.5 µM; hit rate 0.4% among 300,000; in the data active means activity change below about -75%, passing the limit was not always enough;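 further: luminescence divided by OD600 gain over 9 h not by final OD600 alone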
NTR1 agonist = NTR1 (human) agonism; P30989; NTR1-U2OS beta-arrestin-GFP spot imaging, agonist mode; activation, % at 20 µM; hit rate 0.17% among 330,000;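 active means activation at or above 40% of the spot to cytoplasm intensity ratio, with at least 20 cells analyzed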
Target sequence (P30989 whole entry, looked up): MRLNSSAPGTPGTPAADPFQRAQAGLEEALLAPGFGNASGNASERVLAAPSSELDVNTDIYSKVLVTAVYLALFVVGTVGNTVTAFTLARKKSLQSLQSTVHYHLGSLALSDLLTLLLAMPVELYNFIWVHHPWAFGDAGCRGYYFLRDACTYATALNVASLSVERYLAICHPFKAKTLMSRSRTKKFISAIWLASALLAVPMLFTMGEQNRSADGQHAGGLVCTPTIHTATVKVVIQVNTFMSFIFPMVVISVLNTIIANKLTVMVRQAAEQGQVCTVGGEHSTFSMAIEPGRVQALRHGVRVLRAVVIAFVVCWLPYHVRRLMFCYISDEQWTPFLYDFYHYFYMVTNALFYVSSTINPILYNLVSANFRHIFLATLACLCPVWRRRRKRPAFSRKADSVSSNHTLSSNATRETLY
SUMO Mot1 rescue = SUMOylation pathway inhibition by Mot1-301 growth rescue; S. cerevisiae Mot1-301 growth rescue, ATP luminescence, 38.5C; percent above DMSO median, 100 means doubled; growth rescue, % at 18.8 µM; hit rate 1% among 320,000; AID 2716;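 active means every valid replicate shows activation above 250% relative to neutral control wells; inactive means the rest, any valid replicate at or below 250%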
AHR activator = activators of human aryl hydrocarbon receptor. hit rate 2.5% among 320,000. activation, % at 5 µM. AHR-responsive luciferase reporter cells, luminescence. P35869. AID 2796; in the data active means activation above about 47%
Numbers stand for hits; n = inactive; x = no result given. The list is not random: actives were taken first. Their share in the collection is about 6.2%.

SMILES	Cardio protect	GRIN3A LBD mod	AI-2 QS modul	NTR1 agonist	SUMO Mot1 rescue	AHR activator
COc1ccc(NC(=S)N(Cc2cccnc2)Cc2cc3cc(OC)c(OC)cc3[nH]c2=O)cc1	66	n	n	n	n	n
COc1cc(/C=C2/CC/C(=C/c3ccc(O)c(OC)c3)C2=O)ccc1O	70	14	n	n	n	n
O=C(CNC(=O)OCc1ccccc1)NCC(=O)Oc1ccc([N+](=O)[O-])cc1	n	n	x	x	x	x
O=C(Nc1cccc(Cl)c1)Nc1nccs1	n	31	n	n	n	n
CCNC(=O)C1(C)CCN1CCC(=O)c1ccc(C)cc1 (stereo unspecified)	n	x	x	x	x	x
CCOc1ccc(NC(=S)N(CCOC)C2CCN(C(C)C)CC2)cc1	n	10	n	n	n	n
CCCCOCCCNC(=O)Cc1cccs1	n	10.5	n	n	n	n
Cc1cc(C)c(OCC(=O)NCCCn2nc(C)cc2C)c(C)c1	n	n	x	n	n	n
O=C(Nc1ccc(-c2n[nH]c(=S)o2)cc1)c1ccccc1	n	n	n	n	n	n
CCCc1nc2nc(C)c(NS(=O)(=O)c3ccc(C)c(C)c3)c(=O)n2[nH]1	n	x	x	x	x	x
CN(C(=O)c1ccc(NC(=O)Cc2cccc(NC(=O)C3CCCN(C(=O)CCc4ccccc4)C3)c2)cc1)C1CCCC1 (stereo unspecified)	n	22	x	n	n	n
CCCCCC(=O)Nc1nc(C)c(-c2csc(Nc3cc(Cl)ccc3OC)n2)s1	n	n	n	n	n	50
COc1cccc(CNC(=O)CCCCCn2c(=S)[nH]c3ccc(N4CCOCC4)cc3c2=O)c1	x	x	n	n	n	n
COc1cc(NC(=O)c2oc3ccccc3c2C)ccc1NC(=O)c1ccco1	n	24	n	n	n	n
COCCNC(=O)CN(Cc1ccc(F)cc1)C(=O)CCC(=O)Nc1nccs1	n	n	n	n	n	n
O=C(Nc1ccccc1)Nc1nnc(Cc2ccc([N+](=O)[O-])cc2)s1	n	16.0	n	n	n	n
COc1ccccc1-c1cc2ccccc2[nH]1	n	n	n	n	n	64
O=C(CSc1n[nH]c(-c2ccco2)n1)Nc1ccc(Br)cc1	n	13.5	n	n	n	n
C=CCn1c(SCC(=O)c2ccc(O)c(O)c2)nnc1-c1cccc(OC)c1	54	n	x	n	n	n
Cc1ccc2c(c1)c1c(n2CC(O)CNC(CO)(CO)CO)CCCC1 (stereo unspecified)	n	n	n	n	n	n
CN(C)c1nc(N)nc(/C(C#N)=C/C2CC3C=CC2C3)n1 (stereo unspecified)	n	n	n	n	n	47
O=C(Cc1cccs1)Nc1ccc(-c2nnc(-c3ccco3)o2)cc1	n	n	n	n	n	n
COc1ccc(C(=O)N/N=C\c2ccc(OC)c(COc3ccccc3Br)c2)c(OC)c1	n	n	n	n	n	48
COc1ccc(-c2ccc3c(c2)S(=O)(=O)c2cccc(C(=O)N4CCN(c5c(Cl)cncc5Cl)CC4)c2C3=O)cc1OC	66.4	n	x	n	n	n
CCSc1ncc(/C=N/Nc2ccc(Cl)cc2)n1C	n	n	n	n	n	103
SMILES	Cardio protect	GRIN3A LBD mod	AI-2 QS modul	NTR1 agonist	SUMO Mot1 rescue	AHR activator
O=C(NCc1ccc(F)cc1)c1ccccc1OCc1ccccc1	n	n	n	n	x	n
COc1cc(/C=N\NC(=O)c2ccc(-c3ccccc3)cc2)cc(OC)c1O	n	11.8	n	n	n	n
COCCNc1ncnc2c1ncn2[C@H]1CN(Cc2ccccc2)C[C@@H](CO)O1	n	x	x	x	x	x
CN(CC1COc2ccccc2O1)C(=O)CCNS(=O)(=O)c1ccc(F)c(Cl)c1 (stereo unspecified)	n	x	x	x	x	x
Cc1noc(C)c1S(=O)(=O)N(C)C[C@H]1Oc2c(cccc2N(C)C)C(=O)N([C@H](C)CO)C[C@@H]1C	n	n	x	n	n	n
C=CC[C@H](CC(=O)N(CCO)Cc1ccccc1)C(=O)N[C@H](COC(=O)[C@@H](CC=C)CC(=O)OC(C)(C)C)c1ccccc1	n	n	x	n	n	n
CC(C)CNC(=O)C1(C)CCCCCN1C(=O)c1cc2ccccc2s1 (stereo unspecified)	n	x	x	x	x	x
Cn1ncc2cc3c(Nc4ccc(Cl)cc4)cccc3nc21	n	x	x	x	x	x
Cc1ccc(C)c(CC(=O)N2CCCC(c3cc(C(=O)NCc4ccccc4)no3)C2)c1 (stereo unspecified)	n	x	x	x	x	x
